Here are results for 15 molecules from PubChem BioAssay AID720648 (The Scripps Research Institute Molecular Screening Center, 2013).

Out of some 370,000 compounds screened, about 3,100 (0.84%) were called active. What follows is part of a selection rich in actives, with near analogues and random picks from the rest. Unmarked numbers belong to inactive results.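 How the source made its calls: active means inhibition above the mean of compounds lying between control limits plus 3 SD, set per campaign (cut at about 8.5% in these data); inactive means the rest.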

The target in this assay is Disintegrin and metalloproteinase domain-containing protein 17 (Homo sapiens) (UniProt P78536). Nature of the assay: ADAM17 inhibitors, primary screen, biochemical, QFRET (AID 720648).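 Further: 0% = DMSO-only wells as the low control.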 The following applies: recombinant ADAM17, EDANS/DABCYL FRET peptide cleavage; at 6.95 µM; hits give high values.
Chain of Disintegrin and metalloproteinase domain-containing protein 17 (Homo sapiens) (P78536 215-824 limits assumed): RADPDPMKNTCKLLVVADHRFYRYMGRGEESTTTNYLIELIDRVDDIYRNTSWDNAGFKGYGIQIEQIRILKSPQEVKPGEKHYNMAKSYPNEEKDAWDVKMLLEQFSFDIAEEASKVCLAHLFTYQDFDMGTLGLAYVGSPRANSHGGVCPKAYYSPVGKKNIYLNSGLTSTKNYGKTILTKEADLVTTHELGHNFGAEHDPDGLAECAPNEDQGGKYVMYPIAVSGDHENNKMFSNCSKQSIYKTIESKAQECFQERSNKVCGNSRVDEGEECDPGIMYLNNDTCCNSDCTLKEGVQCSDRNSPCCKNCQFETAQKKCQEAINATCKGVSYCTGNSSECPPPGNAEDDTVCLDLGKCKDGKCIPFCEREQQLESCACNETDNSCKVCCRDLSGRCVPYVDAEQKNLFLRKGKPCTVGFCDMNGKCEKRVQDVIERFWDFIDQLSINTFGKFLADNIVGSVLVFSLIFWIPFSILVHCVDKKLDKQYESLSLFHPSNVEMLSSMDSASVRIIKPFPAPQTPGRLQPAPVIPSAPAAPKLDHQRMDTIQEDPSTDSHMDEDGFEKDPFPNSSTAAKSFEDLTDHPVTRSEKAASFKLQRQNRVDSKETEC
Consider `CN(C)C(=O)Oc1ccc2c(c1)O/C(=C\c1ccccc1)C2=O`, for which the inhibition was -16.6%. Consider `CCOC(=O)CC(SP1(=S)OCC2(CCCCO2)C(C2CCCCO2)O1)C(=O)OCC` (stereo not given), for which the inhibition was 12.4% (active).

As for `CO[C@H]([C@H](C)/C=C/N(C)C=O)[C@@H](C)C(=O)CC[C@H](C)[C@H](O)[C@H](C)[C@H]1OC(=O)/C=C/C(C)=C/[C@H](O)[C@H](OC)C[C@@H]2C=CC[C@@H](C[C@H](OC)[C@@]3(CO3)[C@@H](OC)C[C@@H](OC)[C@@H]1C)O2`, the inhibition is -1.19%. For the molecule `CCOP(=O)(OCC)C(NC(=O)NC)C(N)=O` (stereo not given), the inhibition is -4.24%. As for `Cc1ccc(C(C)C)c(OCC(=O)N2CCN(CC(=O)N3CCOCC3)CC2)c1`, the inhibition is 1.57%.

In the case of `Cc1nc2ccccc2c(=O)n1-c1ccc(Cl)cc1Cl`, the inhibition is 0.07%.

On to `CNC(=O)Nc1ccc(C(O)(C(=O)OC)C(F)(F)F)cc1` (stereo not given), for which the inhibition was -0.16%. Consider `O=C1C2(Cl)C3(Cl)C4(Cl)C(Cl)(Cl)C5(Cl)C3(Cl)C1(Cl)C5(Cl)C24Cl` (stereo not given), for which the inhibition is 11.4% (active). As to `COC(=O)C1=C(c2ccc(F)cc2OCc2ccccc2)C[C@@H]2CC[C@H]1N2C(=O)NCc1ccc(Cl)cc1`, the inhibition was 3.55%. The result for `CC(=O)NCC1=C(c2ccc3ccccc3c2)C[C@@H]2CC[C@H]1N2Cc1ccco1` reads 1.8%.

For the molecule `COC(=O)C1=C(c2ccc(-c3ccccc3)c(F)c2)C[C@@H]2CC[C@H]1N2C(=O)NCc1ccc(F)cc1`, the inhibition is 16.6% (active). As to `COC(=O)C1=C(c2cccc(OCc3ccccc3)c2)C[C@@H]2CC[C@H]1N2C(=O)NCc1ccc(Br)cc1`, the inhibition was 7.72%. On to `O=C1NC(=O)C(C/C=C/c2ccccc2)C(=O)N1`, for which the inhibition is -2.76%. Turning to `CCN1CCN(c2ccc([N+](=O)[O-])cc2C#N)CC1`, the inhibition was -2.11%. With `Cn1cc(C(=O)OCC(=O)N2CCCC2)c2ccccc21` the figure was 1.16%.

Usually inhibition stands for the change of the read-out against control, counted positive when it falls.
